Test results published in PMC5540273 (PLoS ONE, 2017).

Tests used:
Conditions in all cases: concentration: 1 μM,replicates: in singlicate; n = 1
CDC2L2 = system: CDC2L2
CDC2L5 = system: T1, CDC2L5
T1 construct: gene CDK13

CDK11 = system: T2, CDK11
T2 construct: gene CDK19

CDK2 = system: CDK2
CDK3 = system: CDK3
CDK4-cyclinD1 = system: CDK4-cyclinD1
CDK4-cyclinD3 = system: CDK4-cyclinD3
CDK4 = system: CDK4
CDK5 = system: CDK5
CDK7 = system: CDK7
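Also: KINOMEscan kinase panel screen.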

## Cl.Cl.NC[C@H](CC1CCCCC1)NC(=O)c1ccc(-c2ccnc3[nH]ccc23)s1 [GSK1581428]
CDC2L2
  %Inh: 0%
CDC2L5
  %Inh: 0%
CDK11
  %Inh: 4%
CDK2
  %Inh: 11%
CDK3
  %Inh: 0%
CDK4-cyclinD1
  %Inh: 0%
CDK4-cyclinD3
  %Inh: 23%
CDK4
  %Inh: 25%
CDK5
  %Inh: 0%
CDK7
  %Inh: 94.6%

## CC(C(=O)NC1CCN(c2ccnc(Nc3ccc(F)cc3)n2)C1)c1ccc(Cl)cc1 (stereo not shown) [GSK1379713]
CDC2L2
  %Inh: 0%
CDC2L5
  %Inh: 0%
CDK11
  %Inh: 6%
CDK2
  %Inh: 0%
CDK3
  %Inh: 23%
CDK4-cyclinD1
  %Inh: 0%
CDK4-cyclinD3
  %Inh: 0%
CDK4
  %Inh: 0%
CDK5
  %Inh: 0%
CDK7
  %Inh: 0%

## CS(=O)c1ccc(-c2coc3ccc(-c4n[nH]c(=O)o4)cc23)cc1 (stereo not shown)
CDC2L2
  %Inh: 0%
CDC2L5
  %Inh: 36%
CDK11
  %Inh: 96.9%
CDK2
  %Inh: 0%
CDK3
  %Inh: 4%
CDK4-cyclinD1
  %Inh: 0%
CDK4-cyclinD3
  %Inh: 0%
CDK4
  %Inh: 10%
CDK5
  %Inh: 0%
CDK7
  %Inh: 38%

## Cn1cc(-c2cccc3c(N)c(C(N)=O)nnc23)cn1
CDC2L2
  %Inh: 7%
CDC2L5
  %Inh: 10%
CDK11
  %Inh: 19%
CDK2
  %Inh: 17%
CDK3
  %Inh: 30%
CDK4-cyclinD1
  %Inh: 8%
CDK4-cyclinD3
  %Inh: 7%
CDK4
  %Inh: 0%
CDK5
  %Inh: 3%
CDK7
  %Inh: 26%

## CC(C)S(=O)(=O)N1CCN(Cc2ccc3c(c2)nc(NC(=O)c2ccsc2)n3C[C@H](O)c2ccccc2)CC1 [GW635815]
CDC2L2
  %Inh: 4%
CDC2L5
  %Inh: 0%
CDK11
  %Inh: 6%
CDK2
  %Inh: 0%
CDK3
  %Inh: 25%
CDK4-cyclinD1
  %Inh: 0%
CDK4-cyclinD3
  %Inh: 0%
CDK4
  %Inh: 42%
CDK5
  %Inh: 0%
CDK7
  %Inh: 8%

## CS(=O)(=O)c1cccc(CNc2nc(Nc3ccc4c(c3)[C@@H]3C[C@@H]4CNC3=O)ncc2C(F)(F)F)c1
CDC2L2
  %Inh: 0%
CDC2L5
  %Inh: 2%
CDK11
  %Inh: 0%
CDK2
  %Inh: 46%
CDK3
  %Inh: 33%
CDK4-cyclinD1
  %Inh: 97.1%
CDK4-cyclinD3
  %Inh: 96.4%
CDK4
  %Inh: 60%
CDK5
  %Inh: 82%
CDK7
  %Inh: 94%

## C[C@@H]1CCN(C(=O)N2CCCC2)C[C@@H]1N(C)c1ncnc2[nH]ccc12
CDC2L2
  %Inh: 0%
CDC2L5
  %Inh: 6%
CDK11
  %Inh: 2%
CDK2
  %Inh: 0%
CDK3
  %Inh: 15%
CDK4-cyclinD1
  %Inh: 21%
CDK4-cyclinD3
  %Inh: 8%
CDK4
  %Inh: 11%
CDK5
  %Inh: 18%
CDK7
  %Inh: 34%
